Assay outcomes deposited in PubChem by The Scripps Research Institute Molecular Screening Center.
An excerpt weighted towards active compounds, which were near 0.9% of everything screened.
PPARg SRC3 recr – PPARgamma agonists recruiting SRC-3 coactivator, primary screen, biochemical; biochemical PPARgamma/SRC-3 coactivator recruitment assay; 200,000 tested, 0.26% active; Peroxisome proliferator-activated receptor gamma (Homo sapiens), P37231; activation, % at 8 µM; in the data active = activation above about 23%
Target sequence (P37231 whole entry, looked up): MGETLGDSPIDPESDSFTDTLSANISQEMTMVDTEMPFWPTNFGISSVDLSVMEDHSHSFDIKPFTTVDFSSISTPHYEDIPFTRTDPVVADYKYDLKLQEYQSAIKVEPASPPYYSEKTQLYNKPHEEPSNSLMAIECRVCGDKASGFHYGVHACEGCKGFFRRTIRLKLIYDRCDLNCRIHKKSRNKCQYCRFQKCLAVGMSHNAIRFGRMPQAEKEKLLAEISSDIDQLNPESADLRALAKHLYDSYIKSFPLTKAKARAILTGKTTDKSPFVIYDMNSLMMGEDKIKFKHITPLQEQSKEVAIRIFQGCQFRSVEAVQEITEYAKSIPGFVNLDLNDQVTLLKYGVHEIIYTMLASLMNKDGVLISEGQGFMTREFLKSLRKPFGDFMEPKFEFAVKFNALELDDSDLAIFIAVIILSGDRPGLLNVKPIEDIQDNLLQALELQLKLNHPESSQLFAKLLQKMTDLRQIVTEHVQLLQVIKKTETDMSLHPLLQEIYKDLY
SRC3 TRFRET art – TR-FRET detection interference compounds, artefact control for PPARgamma SRC-3 recruitment agonists, biochemical, TR-FRET ratio; TR-FRET artefact counter-screen, PPARgamma/SRC-3 format; stronger effect = higher value; TR-FRET ratio at 8 µM; 99,000 tested, 0.39% active
TR-FRET SRC-2 ct – TR-FRET signal artefacts, primary screen, artefact control for PPARgamma SRC-2 agonist project, biochemical; TR-FRET artefact counter-screen; stronger effect = higher value; AID 1049, 2008; TR-FRET ratio at 8 µM; 200,000 tested, 0.4% active
PPARg SRC1 recr – PPARgamma agonists recruiting SRC-1 coactivator, primary screen, biochemical; PPARgamma-SRC-1 coactivator recruitment biochemical assay; Peroxisome proliferator-activated receptor gamma (Homo sapiens), P37231; activation, % at 8 µM; 200,000 tested, 0.41% active; in the data active = activation above about 19%
PPARg SRC2 recr – agonists of PPARg-SRC-2 recruitment, primary screen, biochemical, HTS | activation, % at 8 µM | Peroxisome proliferator-activated receptor gamma (Homo sapiens), P37231 | PPARgamma LBD-SRC-2 recruitment | 200,000 tested, 0.34% active; in the data active = activation above about 22%
SRC1 TRFRET art – TR-FRET detection interference compounds, primary screen, artefact control for PPARgamma SRC-1 recruitment agonists, biochemical, TR-FRET emission ratio. TR-FRET detection artefact counter-screen; stronger effect = higher value. TR-FRET ratio at 8 µM. 99,000 tested, 0.34% active; in the data active = TR-FRET ratio above about 2300
PPARg SRC2 conf – agonists of PPARgamma SRC-2 coactivator recruitment, confirmation, biochemical, HTS; 790 tested, 52% active; shares compounds with PPARg SRC3 recr; biochemical SRC-2 recruitment by PPARgamma; activation, % at 8 µM; AID 1297, 2008; in the data active = activation above about 22%
PPARg SRC1 ag – PPARgamma agonists recruiting SRC-1 coactivator, confirmation, biochemical; shares compounds with PPARg SRC3 recr; 790 tested, 43% active; PPARgamma–SRC-1 coactivator recruitment biochemical assay; activation, % at 8 µM; in the data active = activation above about 20%
PPARg SRC3 ag – PPARgamma-driven SRC-3 coactivator recruitment agonists, confirmation, biochemical | activation, % at 8 µM | 790 tested, 29% active | shares compounds with PPARg SRC3 recr | AID 1301, 2008 | biochemical PPARgamma-SRC-3 coactivator recruitment, agonist mode; in the data active = activation above about 24%
Hits are given with their value; - = inactive; . = no result shown; ! = not confirmed by another sample. Cut-off read from the data, not from the text of the source, unless noted: active = TR-FRET ratio above about 2000; inactive = the rest.

SMILES	PPARg SRC3 recr	SRC3 TRFRET art	TR-FRET SRC-2 ct	PPARg SRC1 recr	PPARg SRC2 recr	SRC1 TRFRET art	PPARg SRC2 conf	PPARg SRC1 ag	PPARg SRC3 ag
CCC1(C)Cc2c(C#N)c(N)sc(=S)c2CO1 (stereo not drawn)	27.0	.	-	-	-	.	-	-	-
N#Cc1c(-c2cccs2)nc(SCc2ccc(Cl)cc2)[nH]c1=O	24.2	2717	2686	32.2	42.7	3031	36.4	25.1	24.2
Cn1c(=O)c2c(nc(N/N=C3\CCCc4ccccc43)n2Cc2ccc(F)cc2)n(C)c1=O	-	-	-	-	-	-	.	.	.
Cn1c(=Nc2ccc(N3CCOCC3)cc2)ccc2ccccc21	-	.	-	-	-	.	.	.	.
COc1cc(C2C(C(C)=O)=C(O)C(=O)N2CCc2c[nH]c3ccccc23)ccc1O (stereo not drawn)	-	.	-	18.9	-	.	-	-	-
COc1ccc(-n2c(=S)[nH]c3c(sc(=S)n3-c3ccccc3)c2=O)c(OC)c1	-	-	-	-	-	-	.	.	.
O=C(O)CCc1ccc(-c2ccc(Br)cc2)o1	62	.	2456	28	42	.	26	-	-
Cc1ccc2oc(-c3ccc(NC(=O)c4ccncc4)cc3O)nc2c1	-	-	-	-	-	-	.	.	.
CCOc1ccc(S(=O)(=O)N(C)c2ccc(OCC(=O)Nc3nc(-c4cc(OC)ccc4OC)cs3)cc2)cc1	-	2621	2453	25	26	2860	32	26	-
COc1ccc(C(=O)N2CCN(c3ccccn3)CC2)cc1[N+](=O)[O-]	-	-	-	-	-	-	.	.	.
C#CCNC(=O)C1=C[C@H](C2CCCCC2)C[C@H](OCc2ccc(CO)cc2)O1	-	-	-	24.4	-	-	-	-	-
COc1ccc(NC(=O)c2oc3cc(C)c(C)cc3c2C)c(OC)c1	-	.	-	-	-	.	.	.	.
N#Cc1c(-c2ccccc2Cl)cc(-c2ccccc2)[nH]c1=S	-	-	-	-	-	-	.	.	.
COc1ccccc1C1Nc2cccc3cccc(c23)N1	-	.	-	19.3	-	.	-	-	-
C#CCn1c(=NC(=O)c2ccc(Br)s2)sc2cccc(OC)c21	33	.	4015	24	30	.	46	32	26
COc1ccc(C2C(C(=O)c3ccco3)=C(O)C(=O)N2c2nnc(C)s2)cc1 (stereo not drawn)	-	2261	2089	25.4	-	2503	30.9	25.0	-
COc1ccc(CNC(=O)CSc2nc(-c3ccccc3)cc(-c3cccs3)c2C#N)cc1	-	.	3077	-	55	.	26	25	-
Cc1nc(C(=O)NC(C)C)nn1-c1cc(Cl)cc(Cl)c1	-	-	-	-	-	-	.	.	.
CCOC(=O)c1c(NC(=O)C2=C(C)NC(=S)NC2c2ccc(F)cc2)sc(C)c1C (stereo not drawn)	-	-	-	-	-	-	.	.	.
COc1cc(N=Nc2c(C)n(C)n(-c3ccccc3)c2=O)ccc1N	-	-	-	28	-	-	-	-	-
CC(=O)Nc1ccc(NC(=O)/C=C/c2ccccc2)cc1	-	-	-	-	-	-	.	.	.
Cc1sc(NC(=O)Cc2ccc3c(c2)OCO3)nc1-c1ccc2c(c1)CCN2C(=O)c1ccccc1F	-	-	-	-	-	-	.	.	.
CC[n+]1c(/C=C/c2ccc(N(C)C)cc2)ccc2ccccc21	47.1	2785	2167	61.3	64.0	3540	52.5	38.6	30.1
S=C(NCc1ccc(Cl)cc1Cl)NC1CCCCC1	-	-	-	-	-	-	.	.	.
Nc1c(C(=O)Nc2ccccc2)sc2nc3c(c(-c4ccco4)c12)CCC3	-	.	-	-	-	.	.	.	.
SMILES	PPARg SRC3 recr	SRC3 TRFRET art	TR-FRET SRC-2 ct	PPARg SRC1 recr	PPARg SRC2 recr	SRC1 TRFRET art	PPARg SRC2 conf	PPARg SRC1 ag	PPARg SRC3 ag
CC(C)OCCCNC(=O)c1ccc2c(c1)ncn2C1CCCC1	-	-	-	-	-	-	.	.	.
CNC(=S)N1N=C(c2ccc(C)cc2)CC1c1ccc(Cl)cc1 (stereo not drawn)	-	.	2072	-	23	.	-	-	-
CCOC(=O)CSc1c(-c2cccs2)[nH]c2ccccc12	-	-	-	-	24.7	-	32.0	23.1	-
CNC(=O)NC(=O)CSc1nc(-c2cccs2)c(C#N)c(=O)[nH]1	30.8	2978	3062	41.0	55.7	3256	43.1	29.4	29.9
O=C(c1ccc(CNS(=O)(=O)c2ccc(Br)cc2)cc1)N1CCCC1	-	-	-	-	-	-	.	.	.
S=C(Nc1ccccc1Cl)NC1CC2CCCC(C1)N2C1CC1 (stereo not drawn)	-	-	-	-	-	-	.	.	.
Fc1ccc2nc(N3CCOCC3)sc2c1	-	-	-	-	-	-	.	.	.
CCN(CC)S(=O)(=O)c1ccc2oc(C(=O)Nc3ccc(OC)cc3OC)c(C)c2c1	-	.	-	18.9	-	.	-	-	-
O=c1oc2cc(O)c(Cl)cc2c2ccccc12	54	4295	4246	59	102	3291	55	34	39
CN1C(=O)/C(=C/C=C2\SCCN2C)N(C)C1=S	-	-	-	23.2	-	-	-	-	-
CC(=O)c1sc(NC(=O)C(C)C)nc1C	83	.	3308	59	81	.	54	37	39
CCc1cccc(C)c1NC(=O)C1CC=CCC1C(=O)O (stereo not drawn)	-	-	-	-	-	-	.	.	.
CCC(NC(=O)c1ccccc1NC(=O)c1ccco1)C(=O)NC1CCCCC1 (stereo not drawn)	-	.	2076	-	25	.	-	-	-
O=C(O)c1cc(-c2cccs2)nn1-c1cccc(Cl)c1	-	-	-	-	-	-	.	.	.
O=C(c1ccc(Nc2cccc(C(F)(F)F)c2)nc1)N1CCCC1	-	.	-	-	-	.	.	.	.
C#CCn1c(=NC(=O)c2ccc(Br)s2)sc2cc(NC(C)=O)ccc21	-	-	-	-	-	-	.	.	.
CC(=O)c1sc(NC(=O)c2ccc(C)c(C)c2)nc1C	-	-	-	-	-	-	.	.	.
CC(C)(C)c1cc[n+](/C(C(=S)Nc2ccccc2F)=C(/[O-])c2ccc3c(c2)OCCO3)cc1	-	-	-	-	-	-	.	.	.
Cc1ccc(N=Cc2sc(O)c3ccccc23)cc1	-	.	-	25	29	.	-	-	-
Oc1ccc(Cl)cc1CNc1ccc(Br)cn1	-	.	-	23	-	.	-	-	-
S=c1nc(-c2cccc(Cl)c2)[nH][nH]1	-	2145	-	-	28	-	24	21	-
